AF4-AF9 inh – inhibitors of human MLL-AF4/AF9 interaction; P42568; AlphaScreen, biotin-AF4 peptide binding to FLAG-AF9; inhibition, % at 10 µM; actives 0.47% (n = 350,000);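 active means every replicate reaching a set inhibition limit, whatever the replicate mean, cut at about 25% in these data; inconclusive means mean inhibition reaches that limit but some replicates miss it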
PDI inh – inhibitors of human protein disulfide isomerase; P07237; PDI insulin aggregation turbidity, A650, 90 min; inhibition, % at 10 µM; actives 0.052% (n = 350,000); AID 588391;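 active means mean inhibition across replicates of 30% or more, whatever share of single replicates reach that level; inconclusive means mean inhibition below 30% while every single replicate reaches 30%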
DENV2 CPE – DENV2-induced cell death inhibition. DENV2-infected cells, cytopathic effect rescue, plate reader. CPE inhibition, % at 9.99 µM. actives 1.7% (n = 350,000); in the data active means CPE inhibition above about 20%, passing the limit was not always enough; inconclusive means no clear call, values can overlap the other calls; tested in BHK-21 cells
ERAP1 inh – blocks human ERAP1 aminopeptidase activity. recombinant ERAP1, Leu-AMC fluorescence, 60 min. actives 0.15% (n = 340,000). Q9NZ08. inhibition, % at 10.7 µM;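 active means mean replicate inhibition of at least 30%, or all replicates individually reaching that 30% level; inactive means mean below 30% and not every replicate reaching it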
ERp5 block – blocks human ERp5 reductase activity on insulin; ERp5 insulin aggregation, absorbance 650 nm, 90 min; AID 651711; actives 0.05% (n = 350,000); inhibition, % at 9.99 µM; Q15084;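 active means mean replicate inhibition above about 25%, with every replicate also reaching it, limit read from the data, passing the limit was not always enough; inconclusive means only one of those two criteria met; inactive means neither criterion met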
Target sequence (Q15084 whole entry, looked up): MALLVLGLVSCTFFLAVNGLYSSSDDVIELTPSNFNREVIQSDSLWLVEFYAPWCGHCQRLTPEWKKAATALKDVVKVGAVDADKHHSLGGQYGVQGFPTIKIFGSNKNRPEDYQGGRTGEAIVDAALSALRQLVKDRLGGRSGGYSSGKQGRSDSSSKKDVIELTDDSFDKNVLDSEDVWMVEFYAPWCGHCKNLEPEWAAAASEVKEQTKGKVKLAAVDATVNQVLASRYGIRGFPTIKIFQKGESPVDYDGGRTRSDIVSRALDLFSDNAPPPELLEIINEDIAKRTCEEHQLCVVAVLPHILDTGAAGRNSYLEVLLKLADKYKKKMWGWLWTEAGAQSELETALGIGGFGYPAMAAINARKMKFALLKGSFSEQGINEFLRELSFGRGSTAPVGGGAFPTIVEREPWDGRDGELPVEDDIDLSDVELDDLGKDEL
Numbers stand for hits; n = inactive; u = inconclusive; x = no result given; ! = repeats disagree. Sampled rows, rich in hits. Any-hit rate of the full collection: about 1.8%.

SMILES	AF4-AF9 inh	PDI inh	DENV2 CPE	ERAP1 inh	ERp5 block
CSc1nc(N(C)CCO)c2sc3nc(-c4ccco4)c4c(c3c2n1)CCC4	x	n	x	x	x
COc1ccc(NC(=O)Nc2cccc3c2O[C@H](CN(C)C(=O)Nc2ccc(OC)cc2)[C@@H](C)CN([C@@H](C)CO)C3=O)cc1	n	x	144	n	n
C[C@H](CO)N1C[C@H](C)[C@H](CN(C)C(=O)Nc2cccc3ccccc23)OCCCC[C@H](C)Oc2ccc(NC(=O)Nc3ccc(F)cc3)cc2C1=O	n	x	24.9	n	n
N#C[C@@H]1[C@H](c2ccc(-c3cncnc3)cc2)[C@@H](CO)N1C(=O)CN1CCOCC1	n	x	50	n	n
CCOc1ccc(C(=O)COC(=O)C2CCN(c3ccc(C(F)(F)F)cn3)CC2)cc1	n	n	74	n	n
C[C@H](NC(=O)C[C@@H]1C=C[C@H](NC(=O)c2cccnc2)[C@@H](CO)O1)c1ccccc1	n	x	n	n	n
COc1cccc(NC(=O)Nc2ccc3c(c2)C(=O)N(C)C[C@H](OC)[C@@H](C)CN(CC2CC2)[C@@H](C)CO3)c1	n	x	22	n	n
COc1ccc(OC)c(N/C(=N/c2nc(C)cc(C)n2)NC(C)=O)c1	27.1	n	n	n	n
CCOc1ccc(/C=C2\SC(=S)N(CCC(=O)Nc3cccc(C(=O)O)c3)C2=O)cc1	u	n	32	n	n
O=C(Nc1nnc(-c2ccco2)o1)c1ccc(S(=O)(=O)N2CCCC2)cc1	n	n	n	n	n
COCC(=O)N1[C@H](CO)[C@H]2c3ccccc3N(C(=O)c3cccnc3)C[C@H]21	n	x	59	n	n
Cc1cc(C)c2nc(C)cc(N/N=C/c3ccc(O)cc3)c2c1	26	n	n	n	n
O=C(c1cccc(F)c1)N1C[C@@H]2[C@H](c3ccccc31)[C@H](CO)N2C(=O)C1CCCC1	n	x	n	n	n
CN(C)c1ccc(CNc2nc3ccccc3n2C)cc1	n	n	n	n	n
C[C@H]1CN([C@@H](C)CO)C(=O)c2cccc(NC(=O)c3cnccn3)c2O[C@H]1CN(C)CC1CC1	n	x	n	n	n
CCc1ccc2cc(C)cc(C)c2n1	n	x	34	n	n
O=C(CN1CCC(NC(=O)C2CCCCC2)CC1)Nc1ccccc1	n	n	u	n	n
CNC[C@@H]1OCCCC[C@@H](C)Oc2ccc(NS(=O)(=O)c3c(C)noc3C)cc2C(=O)N([C@@H](C)CO)C[C@H]1C	x	x	29	x	x
C[C@H]1CN([C@@H](C)CO)C(=O)c2cc(NC(=O)NC3CCCCC3)ccc2O[C@H]1CN(C)Cc1ccncc1	n	x	25	n	n
O=C1Nc2ccccc2C(=O)N(C2CCCC2)C1C(=O)NC1CC1 (stereo unspecified)	x	x	35	n	n
O=C(NCC(F)(F)F)C1C(=O)Nc2ccccc2C(=O)N1C1CCCC1 (stereo unspecified)	n	x	n	x	n
Cc1ccc(-c2cnc3c(c2)C(=O)N([C@@H](C)CO)C[C@H](C)[C@@H](CN(C)C(=O)c2ccccc2)O3)cc1	n	x	n	n	n
COc1ccc(CN(C)C[C@H]2OCCCC[C@@H](C)Oc3ccc(NC(=O)CCC(F)(F)F)cc3C(=O)N([C@H](C)CO)C[C@H]2C)cc1	n	x	n	n	n
NNC(=O)c1ccc(-c2ccccc2F)cc1	n	n	27	n	x
CCOc1c(Br)cc(CNc2ccc(N3CCN(C(C)=O)CC3)cc2)cc1OC	27	n	n	n	n
SMILES	AF4-AF9 inh	PDI inh	DENV2 CPE	ERAP1 inh	ERp5 block
COc1cccc(C(NC(C)=O)c2nc(/C=C/c3ccccc3)cs2)c1 (stereo unspecified)	n	n	30	n	n
C[C@@H]1CN([C@H](C)CO)C(=O)c2cc(C3=CCCCC3)cnc2O[C@@H]1CN(C)C(=O)Cc1cccnc1	n	x	56	n	n
COc1ccc2c3c([nH]c2c1)[C@H](CO)N(C(=O)c1ccc(F)cc1)CC31CN(S(=O)(=O)c2cccs2)C1	n	x	n	x	x
C[C@@H]1CN([C@H](C)CO)C(=O)Cc2cc(NS(=O)(=O)c3cccs3)ccc2O[C@H]1CN(C)Cc1ccc(C(=O)Nc2ccccc2N)cc1	n	x	39	n	n
C[C@H]1C=C(C(=O)N2CCN(Cc3ccc4c(c3)OCO4)CC2)O[C@@H](OCCCCO)C1	n	x	n	n	n
C[C@@H]1CN([C@@H](C)CO)C(=O)c2cc(NC(=O)C3CC3)ccc2O[C@H]1CN(C)C(=O)NC1CCCCC1	n	x	n	n	n
CCNC(=O)[C@@H]1[C@@H](CO)[C@@H]2Cn3c(cccc3=O)[C@@H]2N1Cc1ccccc1Cl	n	x	n	n	n
C[C@@H]1CN([C@H](C)CO)C(=O)Cc2cc(NS(=O)(=O)c3ccccc3)ccc2O[C@@H]1CN(C)Cc1ccc(Cl)c(Cl)c1	n	x	n	n	n
CCC(=O)N(C)C[C@@H]1Oc2ncc(-c3ccc(C)cc3)cc2C(=O)N([C@@H](C)CO)C[C@@H]1C	n	x	n	n	n
C[C@@H]1CCCCO[C@H](CN(C)C(=O)CCCN(C)C)[C@@H](C)CN([C@H](C)CO)C(=O)c2cc(NC(=O)Nc3ccc(F)cc3)ccc2O1	n	x	37.1	n	n
COc1ccc(NC(=O)c2nc[nH]c2C(=O)N[C@@H](C)C(=O)OC(C)(C)C)cc1	x	n	x	x	x
Cc1nc(SCC(=O)OCc2ccccc2)c(C#N)c(-c2ccccc2)c1C(=O)Nc1ccccc1	x	n	x	x	x
COc1ccc(S(=O)(=O)Nc2ccc3c(c2)C(=O)N([C@H](C)CO)C[C@H](C)[C@@H](CN(C)C(=O)Cc2ccccc2)OCCCC[C@@H](C)O3)cc1	n	x	n	n	n
O=c1cc(-c2cccc(F)c2)[nH]c2ccccc12	n	n	36	n	n
CO[C@H]1CN(C)C(=O)c2cc(NS(=O)(=O)c3cccc(C)c3)ccc2OC[C@@H](C)NC[C@H]1C	n	x	n	n	n
Cc1ccc(S(=O)(=O)N(C)C[C@@H]2OCCCC[C@H](C)Oc3ccc(NC(=O)c4ccncc4)cc3C(=O)N([C@@H](C)CO)C[C@H]2C)cc1	n	x	n	n	n
Cc1cccc(C(=O)N2CCC(=O)N([C@H](COCc3ccc(Cl)cc3)Cc3ccccc3)CC2)c1	n	x	125	x	n
CCCNC(=O)N1[C@H](C#N)[C@@H](c2ccccc2C2=CCCC2)[C@@H]1CO	n	x	23	n	n
Cc1ccc([C@H]2N[C@]3(CCCN(Cc4ccc(Cl)cc4)C3=O)[C@H]3C(=O)N(C)C(=O)[C@@H]23)cc1	n	n	n	n	26.0
CC1CCN(S(=O)(=O)c2ccc(C(=O)Nc3nnc(-c4ccco4)o3)cc2)CC1	n	n	90	n	n
CCC(=O)N(C)C[C@H]1Oc2ncc(/C=C/c3ccccc3)cc2C(=O)N([C@@H](C)CO)C[C@@H]1C	n	x	42	n	n
C[C@@H]1CN([C@H](C)CO)C(=O)c2cc(NS(=O)(=O)c3ccccc3)ccc2O[C@@H](C)CCCCO[C@@H]1CN(C)C(=O)NC1CCCCC1	n	x	75	n	n
c1ccc(Nc2cccc(Nc3ccccc3)c2)cc1	x	n	x	x	x

Screening results as filed in PubChem.
